# PubChem BioAssay (EPA / NIEHS)
# Some structures have more than one record in an assay (separate samples or runs), and their calls can disagree. The source made the active and inactive calls. Rule for the calls: active = hit-call score of the fitted dose curve at least 0.9, where 1 is the maximum; inactive = score below 0.9.
# How the values were obtained:
# [1] = BSK_CASM3C_SRB: Viability Assessment in the BioMAP Diversity Plus: CASM3C Assay (AID 2283050); settings: primary human coronary artery smooth muscle cells;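 note: cells exposed to compound for 24 h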
# [2] = read-out: Thrombomodulin, THBD (gene 7056); assay: BSK_CASM3C_Thrombomodulin: BioMAP Diversity Plus: CASM3C Assay for Thrombomodulin Biomarker Activity (AID 2283051); settings: primary human coronary artery smooth muscle cells; actives raise or lower the signal;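 note: thrombomodulin protein level measured by ELISA 24 h after dosing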
# [3] = read-out: Tissue Factor, F3 (gene 2152); assay: BSK_CASM3C_TissueFactor: BioMAP Diversity Plus: CASM3C Assay for Tissue Factor Biomarker Activity (AID 2283052); settings: primary human coronary artery smooth muscle cells; actives raise or lower the signal;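 note: cell surface tissue factor protein level read by ELISA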
# [4] = read-out: Urokinase-type plasminogen activator receptor (uPAR), PLAUR (gene 5329); assay: BSK_CASM3C_uPAR: BioMAP Diversity Plus: CASM3C Assay for Urokinase-type plasminogen activator receptor (uPAR) Biomarker Activity (AID 2283054); settings: primary human coronary artery smooth muscle cells; actives raise or lower the signal;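 note: cell-surface uPAR protein level quantified by ELISA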
# [5] = read-out: Vascular cell adhesion molecule 1 (VCAM1), VCAM1 (gene 7412); assay: BSK_CASM3C_VCAM1: BioMAP Diversity Plus: CASM3C Assay for Vascular cell adhesion molecule 1 (VCAM1) Biomarker Activity (AID 2283055); settings: primary human coronary artery smooth muscle cells; actives raise or lower the signal;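 note: VCAM-1 protein level quantified by ELISA on the cells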
# [6] = read-out: Collagen III, COL3A1 (gene 1281); assay: BSK_hDFCGF_CollagenIII: BioMAP Diversity Plus: hDFCGF Assay for Collagen III Biomarker Activity (AID 2283056); settings: primary human foreskin fibroblasts; actives raise or lower the signal
# Method in brief: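 Human foreskin fibroblast primary cultures sampled 24 h after dosing; Collagen III quantified by ELISA. Signal fitted bidirectionally against DMSO baseline.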
# [7] = read-out: Epidermal growth factor receptor (EGFR), EGFR (gene 1956); assay: BSK_hDFCGF_EGFR: BioMAP Diversity Plus: hDFCGF Assay for Epidermal growth factor receptor (EGFR) Biomarker Activity (AID 2283057); settings: primary human foreskin fibroblasts; actives raise or lower the signal
# Method in brief: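 Primary human foreskin fibroblasts (hDFCGF system), sampled 24 h after dosing; EGFR quantified by ELISA. Bidirectional fit relative to DMSO baseline; SRB total-protein staining in parallel cultures for cytotoxicity.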
# [8] = read-out: Interleukin-8 (IL8), CXCL8 (gene 3576); assay: BSK_hDFCGF_IL8: BioMAP Diversity Plus: hDFCGF Assay for Interleukin-8 (IL8) Biomarker Activity (AID 2283058); settings: primary human foreskin fibroblasts; actives raise or lower the signal
# Method in brief: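 Primary human foreskin fibroblasts (hDFCGF system) dosed with chemical; IL-8 measured by ELISA 24 hours later. Bidirectional curve fitting relative to DMSO baseline; cytotoxicity tracked in parallel cultures by SRB total protein staining.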
# [9] = BSK_hDFCGF_Proliferation: Cell Proliferation Assessment in the BioMAP Diversity Plus: hDFCGF Assay (AID 2283059); settings: primary human foreskin fibroblasts;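 note: curves fitted for both rise and fall of signal versus DMSO baseline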
# Method in brief: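 Primary human foreskin fibroblasts, sub-confluent; […]; 10% TCA fix, 0.1% SRB stain, A560 total protein. Gain/loss fitted bidirectionally vs DMSO control.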
# [10] = read-out: Macrophage colony-stimulating factor (MCSF), CSF1 (gene 1435); assay: BSK_hDFCGF_MCSF: BioMAP Diversity Plus: hDFCGF Assay for Macrophage colony-stimulating factor (MCSF) Biomarker Activity (AID 2283060); settings: primary human foreskin fibroblasts; actives raise or lower the signal
# Method in brief: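 Human foreskin fibroblast primary cultures; M-CSF measured by ELISA 24 hours after chemical dosing. Bidirectional fitting relative to DMSO, with overt cytotoxicity tracked by parallel SRB total-protein staining (0.1% SRB, 10% TCA fixation, 560 nm).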
# [11] = BSK_hDFCGF_SRB: Viability Assessment in the BioMAP Diversity Plus: hDFCGF Assay (AID 2283061); settings: primary human foreskin fibroblasts;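 note: cells exposed to compound for 24 h before the read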
# Method in brief: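 Human foreskin fibroblasts in 96-well plates were treated 24 h. Total protein was measured by 0.1% SRB staining after 10% TCA fixation, read at 560 nm. Data were fitted bidirectionally against DMSO.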
# [12] = read-out: TIMP metallopeptidase inhibitor 1 (TIMP1), TIMP1 (gene 7076); assay: BSK_hDFCGF_TIMP1: BioMAP Diversity Plus: hDFCGF Assay for TIMP metallopeptidase inhibitor 1 (TIMP1) Biomarker Activity (AID 2283062); settings: primary human foreskin fibroblasts; actives raise or lower the signal
# Method in brief: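 Human foreskin fibroblast primary cultures dosed for 24 h; secreted/surface TIMP-1 quantified by ELISA. Bidirectional curve fitting against DMSO baseline; cytotoxicity tracked in parallel cultures by SRB total-protein staining.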
# [13] = read-out: Monokine induced gamma interferon (MIG), CXCL9 (gene 4283); assay: BSK_hDFCGF_MIG: BioMAP Diversity Plus: hDFCGF Assay for Monokine induced gamma interferon (MIG) Biomarker Activity (AID 2283063); settings: primary human foreskin fibroblasts; actives raise or lower the signal
# Method in brief: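 MIG/CXCL9 measured by ELISA 24 h after dosing primary human skin fibroblasts. Activity fitted in both directions against DMSO controls. Cytotoxicity was checked in parallel cultures by SRB staining read at 560 nm.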
# [14] = read-out: Vascular cell adhesion molecule 1 (VCAM1), VCAM1 (gene 7412); assay: BSK_hDFCGF_VCAM1: BioMAP Diversity Plus: hDFCGF Assay for Vascular cell adhesion molecule 1 (VCAM1) Biomarker Activity (AID 2283065); settings: primary human foreskin fibroblasts; actives raise or lower the signal
# Method in brief: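 Human foreskin fibroblast primary cells dosed with chemical, VCAM-1 measured by ELISA at 24 h. Bidirectional curve fitting relative to DMSO as negative control/baseline.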
# [15] = read-out: Plasminogen activator inhibitor-1 (PAI1), SERPINE1 (gene 5054); assay: BSK_hDFCGF_PAI1: BioMAP Diversity Plus: hDFCGF Assay for Plasminogen activator inhibitor-1 (PAI1) Biomarker Activity (AID 2283066); settings: primary human foreskin fibroblasts; actives raise or lower the signal
# Method in brief: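 Human foreskin fibroblast primary cells, 24 h chemical exposure; PAI-1 measured by ELISA. Bidirectional fitting relative to DMSO; parallel cultures stained with SRB for total protein to flag overt cytotoxicity.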
# [16] = read-out: Intercellular Adhesion Molecule 1 (ICAM1), ICAM1 (gene 3383); assay: BSK_KF3CT_ICAM1: BioMAP Diversity Plus: KF3CT Assay for Intercellular Adhesion Molecule 1 (ICAM1) Biomarker Activity (AID 2283067); settings: primary human keratinocytes with fibroblasts; actives raise or lower the signal
# Method in brief: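 Human keratinocyte–foreskin fibroblast co-culture was treated for 24 h. Cell-surface ICAM-1 was quantified by ELISA, fitted bidirectionally relative to DMSO. Cytotoxicity was checked in parallel cultures by SRB total-protein staining.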
# [17] = BSK_KF3CT_SRB: Viability Assessment in the BioMAP Diversity Plus: KF3CT Assay (AID 2283069); settings: primary human keratinocytes with fibroblasts;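 note: total protein by sulforhodamine B staining as a cytotoxicity measure; read 24 h after compound addition; fitted for both signal gain and loss against DMSO baseline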
# Method in brief: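 Human keratinocyte and foreskin fibroblast co-culture exposed to chemical for 24 h. Total protein measured in parallel cultures by 0.1% sulforhodamine B staining after 10% TCA fixation, read at 560 nm; bidirectional fit relative to DMSO.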
# [18] = read-out: Matrix Metallopeptidase 1 (MMP1), MMP1 (gene 4312); assay: BSK_hDFCGF_MMP1: BioMAP Diversity Plus: hDFCGF Assay for Matrix Metallopeptidase 1 (MMP1) Biomarker Activity (AID 2283064); settings: primary human foreskin fibroblasts; actives raise or lower the signal
# Method in brief: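 Primary human foreskin fibroblasts exposed to chemicals for 24 h; MMP1 measured by ELISA. Cytotoxicity tracked by SRB staining in parallel cultures; bidirectional fit relative to DMSO.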
# [19] = read-out: Interferon-gamma inducible Protein 10 (IP10), CXCL10 (gene 3627); assay: BSK_KF3CT_IP10: BioMAP Diversity Plus: KF3CT Assay for Interferon-gamma inducible Protein 10 (IP10) Biomarker Activity (AID 2283068); settings: primary human keratinocytes with fibroblasts; actives raise or lower the signal
# Method in brief: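 In a primary skin co-culture of keratinocytes and fibroblasts, IP-10 is quantified by ELISA at 24 h after dosing. SRB staining of parallel wells monitors overt toxicity. Curves are fitted both directions against DMSO.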
structure (smiles),measurement,setting,value
O=C(O)C(F)(F)C(F)(F)C(F)(F)OC(F)(F)F,outcome,[1],inactive
same,outcome,[2],inactive
same,outcome,[3],inactive
same,outcome,[4],inactive
same,outcome,[5],inactive
same,outcome,[6],inactive
same,outcome,[7],inactive
same,outcome,[8],inactive
same,outcome,[9],inactive
same,outcome,[10],inactive
same,outcome,[11],inactive
same,outcome,[12],inactive
same,outcome,[13],inactive
same,outcome,[14],inactive
same,outcome,[15],inactive
same,outcome,[16],inactive
same,outcome,[17],inactive
O=S(=O)(Cl)C(F)(F)C(F)(F)C(F)(F)C(F)(F)C(F)(F)C(F)(F)C(F)(F)C(F)(F)F,outcome,[1],inactive
same,outcome,[2],inactive
same,outcome,[3],inactive
same,outcome,[4],inactive
same,outcome,[5],inactive
same,outcome,[6],inactive
same,outcome,[7],inactive
same,outcome,[8],inactive
same,AC50,[9],7.61 µM (active)
same,outcome,[9],inactive
same,outcome,[10],inactive
same,outcome,[11],inactive
same,outcome,[12],inactive
same,outcome,[13],inactive
same,outcome,[18],inactive
same,outcome,[14],inactive
same,outcome,[15],inactive
same,outcome,[16],inactive
same,outcome,[17],inactive
CC1=CC2C3C=CC(C3)C2C1C (centres undefined),outcome,[1],inactive
same,outcome,[2],inactive
same,outcome,[3],inactive
same,outcome,[4],inactive
same,outcome,[5],inactive
same,outcome,[6],inactive
same,outcome,[7],inactive
same,outcome,[8],inactive
same,AC50,[9],28.2 µM (active)
same,outcome,[10],inactive
same,outcome,[11],inactive
same,outcome,[12],inactive
same,outcome,[13],inactive
same,outcome,[14],inactive
same,outcome,[15],inactive
same,outcome,[16],inactive
same,outcome,[17],inactive
Nc1cc([N+](=O)[O-])cc(Cl)c1O,outcome,[1],inactive
same,outcome,[2],inactive
same,outcome,[3],inactive
same,outcome,[4],inactive
same,outcome,[5],inactive
same,outcome,[6],inactive
same,outcome,[7],inactive
same,outcome,[8],inactive
same,outcome,[9],inactive
same,outcome,[10],inactive
same,outcome,[11],inactive
same,outcome,[12],inactive
same,outcome,[13],inactive
same,outcome,[18],inactive
same,outcome,[14],inactive
same,outcome,[15],inactive
same,outcome,[16],inactive
same,outcome,[19],inactive
same,outcome,[17],inactive
O=S(=O)(O)CCC(F)(F)C(F)(F)C(F)(F)C(F)(F)F,outcome,[1],inactive
same,outcome,[2],inactive
same,outcome,[3],inactive
same,outcome,[4],inactive
same,outcome,[5],inactive
same,AC50,[6],2.04 µM (active)
same,outcome,[6],inactive
same,outcome,[7],inactive
same,outcome,[8],inactive
same,outcome,[9],inactive
same,outcome,[10],inactive
same,outcome,[11],inactive
same,outcome,[12],inactive
same,outcome,[13],inactive
same,outcome,[18],inactive
same,outcome,[14],inactive
same,outcome,[15],inactive
same,outcome,[16],inactive
same,outcome,[19],inactive
same,outcome,[17],inactive
NCC(F)(F)C(F)(F)C(F)(F)C(F)(F)C(F)(F)C(F)(F)C(F)(F)C(F)(F)F,outcome,[1],inactive
same,outcome,[2],inactive
same,outcome,[3],inactive
same,outcome,[4],inactive
same,outcome,[5],inactive
same,outcome,[6],inactive
same,outcome,[7],inactive
same,outcome,[8],inactive
same,outcome,[9],inactive
same,outcome,[10],inactive
same,outcome,[11],inactive
same,outcome,[12],inactive
same,outcome,[13],inactive
same,outcome,[14],inactive
same,outcome,[15],inactive
same,outcome,[16],inactive
same,outcome,[17],inactive
